# The supplement of paper PMC12339681
# Structures can show the parent of a compound that is named as a salt.
# Test system: PBMC-derived induced microglia-like cells (piMGLC)
# Test: synaptosome phagocytic index relative to DMSO control (fraction of DMSO); higher = more phagocytosis
# Conditions: concentration: 10 uM (2 uM for compounds listed in Table S2); pretreatment time: 24 h; assay time: 3 h
# Experimental: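 PBMC-derived induced microglia-like cells (piMGLCs) in 96-well plates were pretreated for 24 h with CNS-penetrant library compounds (MedChemExpress HY-L028), mostly at 10 uM; Table S2 lists 9 compounds at 2 uM. pHrodo-Red-labelled human iPSC-neuron synaptosomes (3 ug/well) were then added for 3 h, and cells were fixed and imaged by confocal microscopy. Phagocytic index (synaptosome area / cell count, CellProfiler) is a mean over 3 replicate wells on different plates, normalized to the DMSO control. Compounds leaving <10% of DMSO cell count were marked toxic and given no value.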
row,Structure (SMILES),synaptosome phagocytic index
1,CCN(C(=O)c1c(O)c2c(Cl)cccc2n(C)c1=O)c1ccccc1 [Laquinimod],0.888
2,COC(=O)/C=C/C(=O)OC [Dimethyl_fumarate],0.706
3,OCCOCCN1CCN(C2=Nc3ccccc3Sc3ccccc32)CC1 [Quetiapine],0.906
4,Cc1ccc(S(=O)(=O)/C=C/C#N)cc1,0.903
5,Cc1ccnc2c1NC(=O)c1cccnc1N2C1CC1 [Nevirapine],0.84
6,Cc1cc2c(s1)Nc1ccccc1N=C2N1CCN(C)CC1 [Olanzapine],0.345
7,CC(=O)Nc1ccc(C(=O)Nc2cc(-c3cccs3)ccc2N)cc1,0.416
8,COc1cn(-c2ccc(-n3cccn3)cc2F)nc(-c2ccnn2-c2ccccc2)c1=O [Balipodect],0.835
9,Cc1c(N)c(=O)n(-c2ccccc2)n1C [Ampyrone],0.708
10,CN1C(=O)C(Cc2c[nH]c3ccccc23)NC1=S (stereo not given) [Necrostatin-1],0.88
11,CN1CCN(C2=Nc3cc(Cl)ccc3Nc3ccccc32)CC1 [Clozapine],0.697
12,CC1COc2c(N3CCN(C)CC3)c(F)cc3c(=O)c(C(=O)O)cn1c23 (stereo not given) [Ofloxacin],1.05
13,C.CN(C)C(=O)c1cc2cnc(Nc3ccc(N4CCNCC4)cn3)nc2n1C1CCCC1 [Ribociclib_succinate_hydrate],0.195
14,CC(=O)Nc1nnc(S(N)(=O)=O)s1 [Acetazolamide],1.03
15,O=C(O)Cc1ccccc1Nc1c(Cl)cccc1Cl [Diclofenac_(Sodium)],0.856
16,CN(C/C=C/C#CC(C)(C)C)Cc1cccc2ccccc12 [Terbinafine],0.502
17,CC[C@H](CO)Nc1nc(NCc2ccccc2)c2ncn(C(C)C)c2n1 [Seliciclib],0.569
18,COc1ccc(Cl)cc1C(=O)NCCc1ccc(S(=O)(=O)NC(=O)NC2CCCCC2)cc1 [Glibenclamide],0.608
19,CC/C(=C(/CC)c1ccc(O)cc1)c1ccc(O)cc1 [Diethylstilbestrol],0.638
20,Cc1ccc(Nc2nccc(N(C)c3ccc4c(C)n(C)nc4c3)n2)cc1S(N)(=O)=O [Pazopanib_(Hydrochloride)],0.523

row,Structure (SMILES),synaptosome phagocytic index
1,CN1C2CCCC1CC(NC(=O)c1nn(C)c3ccccc13)C2 (stereo not given) [Granisetron_(Hydrochloride)],0.891
2,CCCN(CCC)S(=O)(=O)c1ccc(C(=O)O)cc1 [Probenecid],0.701
3,Nc1cc(C(F)(F)F)c(-c2cc(N3CCOCC3)nc(N3CCOCC3)n2)cn1 [Buparlisib_(Hydrochloride)],0.429
4,Cn1ncc(-c2nn(C)c3ncnc(N4CCC4)c23)c1-c1ccc(C(F)(F)F)cc1,0.505
5,C[C@@H]1O[C@@H]1P(=O)(O)O [Fosfomycin_(calcium)],0.946
6,Cc1ccc(NC(=O)c2ccc(CN3CCN(C)CC3)cc2)cc1Nc1nccc(-c2cccnc2)n1 [Imatinib_(Mesylate)],0.52
7,COc1ccc2c(c1)c(CC(=O)O)c(C)n2C(=O)c1ccc(Cl)cc1 [Indomethacin],1.22
8,FC(F)(F)c1ccc(CNc2ccc(Cc3c[nH]c4ncc(Cl)cc34)cn2)cn1 [Pexidartinib_(hydrochloride)],0.976
9,Nc1cc(C(F)(F)F)c(-c2nc(N3CCOCC3)nc(N3CCOCC3)n2)cn1 [Bimiralisib],0.518
10,O=S1(=O)N[C@H]2CCCN2c2ccccc21,0.742
11,CC(C)c1ccc(NC(=O)c2c(-c3cc(F)ccc3F)ccnc2N2CC[C@H](F)C2)cn1 [Nav1.1_activator_1],0.451
12,CNCCCN1c2ccccc2CCc2ccccc21 [Desipramine_hydrochloride],1.13
13,Cn1cnc2c(F)c(Nc3ccc(Br)cc3Cl)c(C(=O)NOCCO)cc21 [Selumetinib],0.811
14,CN(C)CCOc1ccc(-c2nc(-c3ccncc3)c(-c3ccc4c(c3)CC/C4=N\O)[nH]2)cc1,0.684
15,Nc1ncnc2c1ncn2[C@@H]1O[C@H](CO)[C@@H](O)[C@H]1O [Adenosine],0.51
16,Nc1nc(NC2CC2)c2ncn([C@H]3C=C[C@@H](CO)C3)c2n1 [Abacavir],1.15
17,S=c1nc[nH]c2nc[nH]c12 [6-Mercaptopurine],0.669
18,C[C@@H](Nc1nc(N[C@H](C)C(F)(F)F)nc(-c2cccc(Cl)n2)n1)C(F)(F)F [Vorasidenib],0.481
19,Cc1ccc(C(=O)NCCCCCC(=O)Nc2ccccc2N)cc1,0.694
20,COC(=O)/C=C/c1ccc(O)c(OC)c1 [Ferulic_acid_methyl_ester],0.783
